{"source": "paper PMC9838217", "about": "“Structure of SALL4 zinc finger domain reveals link between AT-rich DNA binding and Okihiro syndrome”"}
{"molecular_target": "T1, SALL4 ZFC4 G921D (HT-SELEX) (Mus musculus, UniProt Q8BX22 870-940, G921D)", "T1 sequence": "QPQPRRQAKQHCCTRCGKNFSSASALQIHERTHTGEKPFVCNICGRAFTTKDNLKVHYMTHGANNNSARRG", "experiment": "HT-SELEX; high values mean tight binding", "details": "protein: recombinant; vector His6-GST; dsDNA, one strand shown", "procedure,_shortened": "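Each canonical k-mer's binding signal is its read fraction expressed as fold change over the initial random library. Reads came from MiSeq sequencing, scanned for 6-mers, after up to 6 triplicate cycles in which purified recombinant mouse SALL4 zinc finger cluster 4 (residues 870–940, 1 µg) bound library DNA (1.5 µg first cycle, 200 ng later) in 100 µl of 10 mM Tris–HCl pH 7.5, 50 mM NaCl, poly(dI-dC), DTT for 10 min at room temperature. Complexes were then Ni2+ bead-captured, washed, PCR-amplified and reselected.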", "units": {"binding signal": "fold-change vs cycle 0"}}
{"sequence": "AATACG", "binding signal": "1.1 ± 0.0362"}
{"sequence": "CATCTC", "binding signal": "1.01 ± 0.0361"}
{"sequence": "ACGAGC", "binding signal": "0.459 ± 0.061"}
{"sequence": "CCGCGA", "binding signal": "0.221 ± 0.0689"}
{"sequence": "CACGGG", "binding signal": "0.366 ± 0.0584"}
{"sequence": "GCATAA", "binding signal": "1.105 ± 0.0098"}
{"sequence": "AGGCGC", "binding signal": "0.185 ± 0.0792"}
{"sequence": "CCGTGC", "binding signal": "0.251 ± 0.0641"}
{"sequence": "GAGGCA", "binding signal": "0.505 ± 0.1"}
{"sequence": "ACCGAC", "binding signal": "0.497 ± 0.0584"}
{"sequence": "GGTATA", "binding signal": "1.3 ± 0.0853"}
{"sequence": "CAGATA", "binding signal": "1.29 ± 0.0843"}
{"sequence": "GAGAGA", "binding signal": "1.06 ± 0.0177"}
{"sequence": "GCAGGC", "binding signal": "0.24 ± 0.0592"}
{"sequence": "CACGCC", "binding signal": "0.251 ± 0.0597"}
{"sequence": "CGACGA", "binding signal": "0.415 ± 0.0734"}
{"sequence": "CTCAAA", "binding signal": "1.2 ± 0.0463"}
{"sequence": "CTCGCA", "binding signal": "0.471 ± 0.0656"}
{"sequence": "CTGCAC", "binding signal": "0.47 ± 0.0692"}
{"sequence": "CGATGC", "binding signal": "0.454 ± 0.0801"}
{"sequence": "CGGGAC", "binding signal": "0.33 ± 0.0639"}
{"sequence": "CCGCAA", "binding signal": "0.347 ± 0.0535"}
{"sequence": "ACGCGT", "binding signal": "0.366 ± 0.0637"}
{"sequence": "GTGGCA", "binding signal": "0.424 ± 0.0569"}
{"sequence": "CGGCAA", "binding signal": "0.324 ± 0.0774"}
{"sequence": "GCGTGA", "binding signal": "0.455 ± 0.056"}
{"sequence": "GAGCCA", "binding signal": "0.466 ± 0.0659"}
{"sequence": "CTGCCA", "binding signal": "0.451 ± 0.0863"}
{"sequence": "ATCCTG", "binding signal": "1.02 ± 0.0414"}
{"sequence": "ATGCCG", "binding signal": "0.36 ± 0.0731"}
{"sequence": "CGGACA", "binding signal": "0.472 ± 0.0628"}
{"sequence": "GCAGCC", "binding signal": "0.221 ± 0.0775"}
{"sequence": "ACTGAG", "binding signal": "1.01 ± 0.0137"}
{"sequence": "GCGGGA", "binding signal": "0.256 ± 0.0688"}
{"sequence": "ACAGCC", "binding signal": "0.462 ± 0.0935"}
{"sequence": "GCCACA", "binding signal": "0.391 ± 0.0588"}
{"sequence": "ACGCTG", "binding signal": "0.41 ± 0.058"}
{"sequence": "CCCGCC", "binding signal": "0.164 ± 0.0698"}
{"sequence": "CCTGGC", "binding signal": "0.281 ± 0.075"}
{"sequence": "ACTGCG", "binding signal": "0.407 ± 0.0604"}
